HEK293 viab = cell viability loss counter-screen. HEK-293-SNCA-luc viability, GF-AFC fluorescence, 24 h. Potency, µM (titrated, usually from 57.1 µM), for the others: at the top dose activity change, negative = cytotoxicity, most hits filed as cytotoxic. 0.12% of 150,000 active. AID 1671193;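 further: 0% = DMSO-treated cells and -100% = medium-only wells without cells; nearly all actives have a fitted effect of over 30% in size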
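HEK-293-SNCA-luc cells (1500/well) plated 24 h, then exposed 24 h to a dilution series; GF-AFC added 30 min at 37C, fluorescence 405/540 nm; normalised to medium-only and DMSO wells, Hill fit.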
FLuc inh = blocks purified firefly luciferase enzyme activity; purified P. pyralis luciferase, luminescence, biochemical; 2.5% of 76,000 active; P08659; Potency, µM (doses to about 115 µM), actives largely listed as inhibitors; further: on the % scale 0 is the no-effect control and ±100 the full control effect; nearly all actives have a fitted effect of over 65% in size
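Purified 10nM P. pyralis luciferase with 10uM D-luciferin and 10uM ATP in 50mM Tris acetate pH 7.5, 10mM Mg acetate, 0.01% Tween-20, 0.05% BSA. qHTS titration; luminescence read by CCD imager.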
SNCA expr inh = inhibitors of alpha-synuclein (SNCA) gene expression; HEK-293 SNCA-luciferase knock-in, luminescence, 24 h; Potency, µM (series often up to 57.2 µM), without a hit: at the top dose activity change, negative = inhibition, hits mostly inhibitors; 0.17% of 140,000 active;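 further: plate controls were DMSO cells for no effect and cell-free wells for full effect; nearly all actives have a fitted effect of over 45% in size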
HEK cytotox = HEK 293 cell cytotoxicity | HEK 293 viability, ATP luminescence (CellTiter-Glo), 48-72 h | Potency, µM (highest dose often 115 µM), for inactives: at the highest dose activity change, negative = cytotoxicity, most hits filed as inhibitors | 6.6% of 94,000 active; further: on the % scale 0 is the no-effect control and ±100 the full control effect; nearly all actives have a fitted effect of over 60% in size
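ATP-coupled CellTiter-Glo luminescence served as viability read-out, recorded 10 min after reagent addition at room temperature. HEK 293 cells, 250 cells/well, had been incubated with pintool-transferred compound for 48 or 72 hr at 37 degree Celsius.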
NIH3T3 tox = NIH 3T3 cell cytotoxicity; 4.3% of 94,000 active; NIH 3T3 viability, CellTiter-Glo ATP luminescence, 48-72 h; Potency, µM (top dose mostly 96.7 µM), for the others: top-dose activity change, negative = cytotoxicity, most hits filed as inhibitors; further: on the % scale 0 is the no-effect control and ±100 the full control effect; nearly all actives have a fitted effect of over 55% in size
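NIH 3T3 cells at 400 cells/well received 23 nL of compound by pintool and were incubated 48 or 72 h at 37 °C. Viability was read as ATP-coupled CellTiter-Glo luminescence.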
NPR1 antag = human Npr1 receptor antagonism | 1.6% of 76,000 active | Potency, µM (highest dose often 46.3 µM), inactives show top-dose activity change, negative = inhibition, usual class: inhibitors | AID 1347048 | HEK293 hNpr1 GloSensor cGMP, ANP-stimulated luminescence; calls by dose curve; further: on the % scale 0 is the no-effect control and ±100 the full control effect; nearly all actives have a fitted effect of over 60% in size
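Compound pre-incubated 30 min at room temperature on GloSensor-loaded HEK293 cells stably carrying hNpr1 and the pGS-40F cGMP biosensor. Stimulation uses hNppA at 0.1 nM final; luminescence is taken at baseline and 20 min post-agonist.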
NPR1 antag cnf = confirmation of human Npr1 natriuretic peptide receptor antagonists; HEK293 hNpr1 cGMP GloSensor luminescence, ANP-stimulated; Potency, µM (doses to about 57.6 µM), for the others: top-dose activity change, negative = inhibition, most hits filed as inhibitors; 76% of 1,400 active; shares compounds with NPR1 antag; calls by dose curve; further: nearly all actives have a fitted effect of over 70% in size
Npr2 selectivity = antagonizes human Npr2, subtype selectivity check; HEK293 hNpr2 GloSensor cGMP luminescence, CNP-stimulated; Potency, µM (highest dose often 57.6 µM), for the others: at the top dose activity change, negative = inhibition, hits mostly inhibitors; shares compounds with NPR1 antag; 67% of 1,400 active; calls by dose curve; further: nearly all actives have a fitted effect of over 70% in size
Target sequence (P20594 whole entry, looked up): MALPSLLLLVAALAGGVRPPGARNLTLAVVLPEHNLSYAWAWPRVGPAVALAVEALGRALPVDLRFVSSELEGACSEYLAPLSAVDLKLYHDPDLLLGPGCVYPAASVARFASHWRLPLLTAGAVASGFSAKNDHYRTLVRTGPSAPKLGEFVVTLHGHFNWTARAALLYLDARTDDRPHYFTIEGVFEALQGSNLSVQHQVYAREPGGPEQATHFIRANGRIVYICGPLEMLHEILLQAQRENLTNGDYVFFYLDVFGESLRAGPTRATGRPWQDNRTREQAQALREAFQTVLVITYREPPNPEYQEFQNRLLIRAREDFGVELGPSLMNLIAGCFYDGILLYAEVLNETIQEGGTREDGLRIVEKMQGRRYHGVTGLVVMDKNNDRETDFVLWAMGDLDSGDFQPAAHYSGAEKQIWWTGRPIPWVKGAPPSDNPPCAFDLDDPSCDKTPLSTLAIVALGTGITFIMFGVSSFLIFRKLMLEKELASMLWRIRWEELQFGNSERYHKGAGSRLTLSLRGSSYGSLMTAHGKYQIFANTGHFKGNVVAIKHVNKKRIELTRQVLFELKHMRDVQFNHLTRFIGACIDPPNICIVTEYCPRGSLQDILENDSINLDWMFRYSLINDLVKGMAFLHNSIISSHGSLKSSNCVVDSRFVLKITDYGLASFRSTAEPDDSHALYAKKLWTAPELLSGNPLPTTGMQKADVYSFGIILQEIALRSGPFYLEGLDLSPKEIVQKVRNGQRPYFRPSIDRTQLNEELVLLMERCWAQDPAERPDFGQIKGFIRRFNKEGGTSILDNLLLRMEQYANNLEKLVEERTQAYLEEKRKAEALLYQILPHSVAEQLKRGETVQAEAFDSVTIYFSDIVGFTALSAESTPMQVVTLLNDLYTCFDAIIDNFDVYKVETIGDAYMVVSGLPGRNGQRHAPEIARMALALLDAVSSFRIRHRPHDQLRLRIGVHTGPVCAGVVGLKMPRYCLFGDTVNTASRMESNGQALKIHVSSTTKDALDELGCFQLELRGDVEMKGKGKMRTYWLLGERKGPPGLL
FLuc inh counter = counter-screen for Npr1 antagonists: firefly luciferase inhibitors | Potency, µM (titrated, usually from 57.6 µM), for the others: at the highest dose activity change, negative = inhibition, actives largely listed as inhibitors | 0.7% of 1,400 active | AID 1347047 | purified FLuc enzyme, luminescence, Km substrate | shares compounds with NPR1 antag; further: series mostly up to about 58 µM; 0% is about no effect
GloSensor cGMP = counter-screen for Npr1 antagonists: GloSensor control cell line; Potency, µM (titrated, usually from 57.6 µM), for the others: top-dose activity change, negative = inhibition, most hits filed as inhibitors; AID 1347051; 69% of 1,400 active; shares compounds with NPR1 antag; HEK293 GloSensor cGMP, SNP-stimulated, luminescence; calls by dose curve; further: on the % scale 0 is the no-effect control and ±100 the full control effect; nearly all actives have a fitted effect of over 70% in size
Numbers without * were called inactive; [ ] = remark or other dose. Rows were chosen to be rich in hits. Some 7.2% of all compounds tested hit in one or more screens of this group. Unless noted, the call rests on the fitted dose curve; in most records, active means well fitted curve in the direction sought with a large enough effect; inconclusive means small, poorly fitted or top-dose-only effect, or another doubt; inactive means no such curve, though single readings can be large; an effect the other way counts as inactive or inconclusive. Potency means the concentration at half of the fitted maximal effect.

What do the screens show for `CCC(CC)c1cc([C@H]2CN3CC[C@H]2C[C@@H]3CNS(=O)(=O)c2cccs2)nc(-c2ccncc2)n1`?
HEK293 viab: inconclusive; FLuc inh: inactive; SNCA expr inh: inconclusive; HEK cytotox: inconclusive; NIH3T3 tox: 20µM*; NPR1 antag: 14µM*; NPR1 antag cnf: 22µM*; Npr2 selectivity: 11µM*; FLuc inh counter: 5%; GloSensor cGMP: -15%

What do the screens show for `CN(C)Cc1cn(C[C@H]2C[C@@H]3CCN2C[C@@H]3C(=O)NC2CC2)nn1`?
HEK293 viab: -1%[87.6 µM]; FLuc inh: inactive; SNCA expr inh: 2%[87.6 µM]; HEK cytotox: inactive; NIH3T3 tox: 0%[174 µM]; NPR1 antag: 3%[70.6 µM]

What do the screens show for `CC[C@H]1CN2CC[C@H]1C[C@@H]2CNC(=O)Nc1cccc(C#N)c1`?
HEK293 viab: 1%[87.6 µM]; FLuc inh: inactive; SNCA expr inh: 8%[87.6 µM]; HEK cytotox: inconclusive; NIH3T3 tox: 0%[174 µM]; NPR1 antag: 2%[70.6 µM]

How did O=C(C1CCC1)N1[C@H]2CC[C@@H]1c1cnc(-c3ccc(F)cc3)nc1C2 do in these assays?
HEK293 viab: 6%; FLuc inh: inactive; SNCA expr inh: 36%; HEK cytotox: inconclusive; NIH3T3 tox: -43%; NPR1 antag: 18µM*; NPR1 antag cnf: 19µM*; Npr2 selectivity: 19µM*; FLuc inh counter: 1%; GloSensor cGMP: 15µM*

Results for Cc1ncc2c(n1)C[C@@H]1CC[C@H]2N1S(=O)(=O)c1ccccc1C ?
HEK293 viab: -5%; FLuc inh: inactive; SNCA expr inh: 6%; HEK cytotox: -23%; NIH3T3 tox: -14%; NPR1 antag: 3%

How did O=C(CC1CCCC1)N1[C@H]2CC[C@@H]1c1cnc(-c3ccccc3)nc1C2 do in these assays?
HEK293 viab: -7%; FLuc inh: inactive; SNCA expr inh: -16%; HEK cytotox: inconclusive; NIH3T3 tox: -27%; NPR1 antag: 5.6µM*; NPR1 antag cnf: 11µM*; Npr2 selectivity: 12µM*; FLuc inh counter: 2%; GloSensor cGMP: 11µM*

Results for Cn1cccc1C(=O)N1[C@H]2CC[C@@H]1c1cnc(-c3ccc(F)cc3)nc1C2 ?
HEK293 viab: 5%; FLuc inh: inactive; SNCA expr inh: -25%; HEK cytotox: 16µM*; NIH3T3 tox: inconclusive; NPR1 antag: 10µM*; NPR1 antag cnf: 12µM*; Npr2 selectivity: 15µM*; FLuc inh counter: 2%; GloSensor cGMP: 14µM*

How did O=C(c1ccc(C(F)(F)F)cc1)N1CCC(C(=O)O)(c2ccccc2)CC1 do in these assays?
HEK293 viab: 2%; SNCA expr inh: -24%; HEK cytotox: inactive; NIH3T3 tox: inactive

Compound activity as filed in PubChem.
